ERK AVP block: vasopressin-driven ERK pathway inhibition | HEK293-V1b, vasopressin-stimulated pERK AlphaScreen | Potency, µM (doses to about 57.5 µM), inactives show top-dose activity, negative = inhibition, hits mostly inhibitors | actives 0.99% (n = 72,000) | AID 995; also: % is scaled to controls: 0 for no effect and ±100 for the full control effect; nearly all actives have a fitted effect of over 55% in size
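Overnight-seeded V1b-HEK293 cells in 1% FBS got compound, then vasopressin (25 nM final, 5 min, 37C), then lysis buffer. AlphaScreen detection of phospho-ERK; activity normalized to basal and full-stimulation controls.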
Luciferase inh: blocks Photinus pyralis firefly luciferase activity; P08659; purified firefly luciferase, luminescence, 8 min; Potency, µM (series often up to 57.1 µM), for the others: at the top dose activity change, negative = inhibition, most hits filed as inhibitors; actives 2.2% (n = 72,000); AID 411; also: % is scaled to controls: 0 for no effect and ±100 for the full control effect; nearly all actives have a fitted effect of over 40% in size
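Luminescence read-out after 8 min at room temperature; enzyme reaction used luciferin plus 10 uM ATP (linear range) in imidazole buffer pH 7.2 with KCl, MgCl2, Tween 20 and BSA. Each sample was run as a titration.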
HEK293 cAMP cs: counter-screen for TSHR agonists: cAMP increase in parental HEK293; parental HEK293 CNG cAMP sensor, membrane potential fluorescence; Potency, µM (titrated, usually from 57.1 µM), without a hit: at the top dose activation, most hits filed as activators; actives 2.5% (n = 73,000); also: % of control where 0% means no effect; nearly all actives have a fitted effect of over 55% in size
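Parental HEK 293 cells stably expressing a cAMP-gated CNG channel were loaded with membrane potential dye containing 100 uM RO 20-1724 for 60 min. Compound added for 30 min; depolarization read as fluorescence intensity at 590 nm.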
PK Bst: modulators of Bacillus stearothermophilus pyruvate kinase. Potency, µM. AID 361. actives 1.2% (n = 51,000). purified pyruvate kinase, luminescence ATP production; ribose 5-phosphate activator present at AC10; in the data active = potency below about 11 µM; inconclusive = mostly about 12 µM to 25 µM;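 the screen sought inhibitors and activators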;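 also: scaled between full activation by ribose 5 phosphate and full inhibition by luteolin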
GBA activity: human lysosomal glucosylceramidase modulation | P04062 | purified enzyme, resorufin glucoside fluorescence (screen aimed at inhibitors), 20 min | Potency, µM | actives 1.1% (n = 48,000) | AID 360; in the data active = potency below about 15 µM; inconclusive = mostly about 16 µM to 33 µM;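 also: the screen sought inhibitors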
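Compounds titrated against 0.2 nM normal enzyme, 30 uM resorufin beta-D-glucopyranoside substrate, citrate/phosphate buffer with taurocholate and tween-20, pH 5.9. Reaction ran 20 min at room temperature; fluorescence (Ex 548/Em 600) gave AC50.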
TSHR agonist: TSH receptor (human) agonism | actives 0.48% (n = 73,000) | P16473 | Potency, µM (titrated, usually from 57.1 µM), for inactives: at the highest dose activation, hits mostly activators | HEK293-CNG-TSHR cells (CNG channel as cAMP sensor), membrane potential dye, cAMP | AID 926; active = well fitted activation curve with a large enough effect in the main read-out, with a control signal flat, not every such curve was filed as active; inconclusive = small, poorly fitted or top-dose-only effect, or a change in a side signal; inactive = no such curve, though single readings can be large or run the other way; % of control where 0% means no effect;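 also: the control signal comes from parental cells without the receptor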
Target sequence (P16473 whole entry, looked up): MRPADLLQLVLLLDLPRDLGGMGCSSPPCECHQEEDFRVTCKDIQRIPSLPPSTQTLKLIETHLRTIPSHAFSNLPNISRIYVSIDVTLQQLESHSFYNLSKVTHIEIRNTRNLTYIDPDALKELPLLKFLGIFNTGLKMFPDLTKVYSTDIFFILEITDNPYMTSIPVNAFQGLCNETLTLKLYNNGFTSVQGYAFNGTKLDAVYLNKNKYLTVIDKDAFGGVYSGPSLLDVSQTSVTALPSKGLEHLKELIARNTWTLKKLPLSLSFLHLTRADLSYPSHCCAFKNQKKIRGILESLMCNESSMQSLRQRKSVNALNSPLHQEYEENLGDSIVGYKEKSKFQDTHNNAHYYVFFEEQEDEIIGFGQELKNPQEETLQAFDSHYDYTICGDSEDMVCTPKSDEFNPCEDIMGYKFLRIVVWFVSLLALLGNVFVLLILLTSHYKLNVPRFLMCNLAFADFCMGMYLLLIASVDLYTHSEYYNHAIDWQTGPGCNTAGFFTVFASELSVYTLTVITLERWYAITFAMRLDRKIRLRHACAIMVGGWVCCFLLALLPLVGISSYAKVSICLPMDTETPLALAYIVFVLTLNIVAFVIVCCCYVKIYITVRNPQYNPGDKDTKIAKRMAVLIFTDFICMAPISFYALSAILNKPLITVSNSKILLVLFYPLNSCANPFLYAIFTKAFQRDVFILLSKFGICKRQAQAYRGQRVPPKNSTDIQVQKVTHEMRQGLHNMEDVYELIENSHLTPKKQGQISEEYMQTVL
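cAMP rise detected as CNG-channel membrane depolarization by fluorescent dye (emission 590 nm), 30 min after compound, following 60 min dye loading containing 100 uM RO 20-1724 at room temperature. Cells: TSHR/CNG HEK 293, with parental CNG HEK 293 as control.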
* = called active by the depositor; i = inactive; ? = inconclusive; · = no result shown; [ ] = remark or other dose. In the library only some 6.1% were active in any assay of this set; here they are far more common. Unless noted, calls follow the shape of the dose curve; as a rule, active = well fitted curve in the direction sought with a large enough effect; inconclusive = small, poorly fitted or top-dose-only effect, or another doubt; inactive = no such curve, though single readings can be large; an effect the other way counts as inactive or inconclusive. Potency is read from the fitted curve at half-maximal effect.

SMILES | ERK AVP block | Luciferase inh | HEK293 cAMP cs | PK Bst | GBA activity | TSHR agonist
CN1CCN(c2ncnc3ccc(-c4cccnc4)cc23)CC1 | ? | 2%[2.29 µM] | -3% | · | · | 4%
CCOc1ccc2nc(NC(=O)CS(=O)(=O)c3ccccc3)sc2c1 | ? | -24% | 0% | >57 | ? | -5%
Cc1ccc2c(Cl)cc(Cl)c(OCC(=O)NC(=O)NCc3ccco3)c2n1 | 4% | -32% | 21% | 3.1* | >77 | 10%
N#C/C(C(N)=O)=c1/ccc2c(c1)N1C3=C(CCCC3)CC3CCCCC31N=2 (stereo not given) | ? | 16µM* | -106% | · | ? | ?
c1ccc(-c2oc3ncnc(NCCN4CCOCC4)c3c2-c2ccccc2)cc1 | ? | 0% | 18% | >57 | 13* | ·
c1ccc(CSc2nnc(-c3cccs3)n2Cc2ccco2)cc1 | -15% | -1% | 25µM* | >57 | >77 | ?
Cn1c(=O)c2cc(S(=O)(=O)N3CCN(c4cccc(C(F)(F)F)c4)CC3)ccc2n(C)c1=O | 21% | 2% | ? | >57 | 7.3* | ?
CN(C)S(=O)(=O)N1CCN(S(=O)(=O)c2ccc(F)cc2)CC1 | -17% | 0% | 6% | >57 | >77 | 4%
COc1cc(C(=O)Nc2cc(-c3nc4cc(C)ccc4o3)ccc2C)cc(OC)c1OC | -19% | 1µM* | 6% | · | · | 6%
Cc1cn([C@H]2C=C[C@H](CO)O2)c(=O)[nH]c1=O | · | 3% | 2% | · | · | 2%
O=C(CN1C(=O)COc2ccc(Cl)cc21)Nc1ccc2c(c1)OCCO2 | -8% | -2% | 2% | 3.6* | >77 | 15%
O=C(O)c1ccc(Cl)cc1Cl | 4% | · | -1% | · | · | ?
CCOc1ccc2nc(N3CCC(C(=O)N4CCN(c5ccccn5)CC4)CC3)sc2c1 | 20µM* | 6.3µM* | 11% | · | · | 8%
C[C@@H]1OC(OC2CC[C@@]3(C)C(CC[C@@]4(C)C3CC=C3C5CC(C)(C)CC[C@]5(C(=O)OC5OCC(O)[C@@H](O)[C@@H]5OC5O[C@@H](C)[C@H](O[C@H]6OC(CO)C(O)C(O)C6O)C(O)C5O)C(O)C[C@@]34C)C2(C)C)C(O)C(O)[C@H]1OC1OCC(O)C(O)[C@H]1O (stereo not given in full) | 13µM* | · | · | · | · | ·
COC(=O)CC1=COC(O)C2C(CO)=CC[C@@H]12 (stereo not given in full) | 0%[11.5 µM] | · | -7%[11.4 µM] | · | · | 11%[11.4 µM]
Cc1ccsc1C(=O)OCc1csc(-c2ccccc2)n1 | 24% | 7.9µM* | ? | 7.1* | >77 | ?
O=C(O)[C@@H](c1ccccc1)[C@@H](C(=O)O)c1ccccc1 | 10%[11.5 µM] | 2%[11.4 µM] | 2%[11.4 µM] | · | · | -5%[11.4 µM]
COc1ccc2[nH]c3c(c2c1)CCn1c-3nc2ccccc2c1=O | -2% | 0.63µM* | 15% | 0.2* | >77 | -6%
Cc1ccc(N2C(=O)c3ccc(N)cc3C2=O)cc1C | 31% | -23% | ? | · | >77 | ?
O=C(Oc1ccc2c(c1)OCO2)c1ccc(F)cc1Cl | 54% | 13µM* | 13% | · | >77 | 5%
C/C(CCN1CCCc2nc(C)c(C)cc21)=N\O[C@@H](C)CN1CCCCc2nc(C)c(C)cc21 | 18%[11.5 µM] | 0%[11.4 µM] | 6%[11.4 µM] | · | · | 15%[11.4 µM]
CCOC(=O)NC[C@H](Cc1ccc(OCCc2nc(-c3ccccc3)oc2C)cc1)N/C(C)=C\C(=O)c1ccc(C(F)(F)F)cc1 | 6% | · | 9% | · | · | 2%
CC(C)Oc1ccc(CSc2nnc3n(C)c(=O)c4c5c(sc4n23)CCCC5)cc1 | -16% | 0% | 16µM* | >57 | >77 | ?
O=C(CSCc1cnn(-c2ccccc2)c1-n1cccc1)NCCN1CCOCC1 | 19% | 1% | 12% | >57 | i | 6%
Cn1c(=O)c(-c2ccc(F)cc2)nc2cnc(N3CCOCC3)nc21 | 14% | -2%[11.4 µM] | ? | · | · | ?
SMILES | ERK AVP block | Luciferase inh | HEK293 cAMP cs | PK Bst | GBA activity | TSHR agonist
Cc1ccc2[nH]c3c(c2c1)CCc1cn[nH]c1-3 | ? | -6% | -7% | 8.7* | >77 | -35%
Cc1cccc(CNc2ccnc(-c3ccccc3CN(C)C)n2)c1 | 31% | 1%[2.29 µM] | 5µM* | · | · | ?
CCCn1nnnc1SCC(=O)NCc1cccs1 | 0% | -1% | 1% | >57 | >77 | 6%
Cc1noc(C)c1CSc1nnc(-c2ccccc2F)n1CCc1ccccc1 | 9% | 2% | 10µM* | >57 | >77 | ?
Cn1c(CSc2nc3ccc(Br)cc3[nH]2)nc2ccccc21 | 20µM* | -6% | 12% | · | · | 11%
CCCCCCC#CC1C=CC(OC(=O)OCC)C(COC(=O)OCC)O1 (stereo not given) | 0%[11.5 µM] | · | 14%[11.4 µM] | · | · | 10%[11.4 µM]
COCCNc1nc(C(C)(C)C)nc2c1nnn2Cc1ccccc1Cl | 13% | 3% | 2.5µM* | >57 | >77 | ?
c1ccc(-c2nnc(-c3ccco3)o2)cc1 | -1% | -23% | 17% | i | >77 | 5%
Cc1cc(F)ccc1OC1C=CC(c2ccc3c(c2)OCO3)OC1CO (stereo not given) | 4%[11.5 µM] | · | -7%[11.4 µM] | · | · | -4%[11.4 µM]
COc1ccc(OC)c(N/C(=N\c2nc(C)cc(C)n2)NC(=O)c2ccco2)c1 | -11% | 2% | 25µM* | >57 | >77 | ?
Cc1noc(C)c1CN1C(=O)NC(Cc2ccccc2)(Cc2ccccc2)C1=O | 5% | -3% | 0% | >57 | >77 | 25µM*
C[C@@]1(C(=O)O)CCC[C@@H]1C(=O)O | 5%[11.5 µM] | 3%[11.4 µM] | 4%[11.4 µM] | · | · | -3%[11.4 µM]
CCO | 26% | · | ? | · | · | ?
COc1ccc(-c2cc(-c3ccccc3O)[nH]n2)cc1OC | ? | 4µM* | 5% | · | · | 5%
O=c1/c(=C\c2ccc3c(c2)OCO3)sc2n1CCCN=2 | 10µM* | 13µM* | 24% | ? | · | 5%
O=c1oc2ccccc2n1CCn1c2ccccc2c2nc3ccccc3nc21 | 6% | 0% | 7.9µM* | >57 | >77 | ?
CCOC(=O)c1ccc(Oc2nc(SC)nc(N(C)C)n2)cc1 | 71% | 1% | 3.2µM* | · | · | ?
O=C(Cc1cccs1)N1CCN(c2ccccn2)CC1 | -23% | 5% | -4% | · | · | -2%
CN(C)c1nc(Nc2ccc(Cl)cc2)nc(OCC#N)n1 | ? | 2% | 14% | 1.7* | >77 | 8%
CCOc1ccc(OCC)c(NC(=O)CSc2nc3ccccc3c(=O)n2C)c1 | 3% | 6% | ? | >57 | >77 | ?

Source: PubChem BioAssay
